Where “and” joins values, the source holds several entries; their conditions need not be identical. Equal entries are not always repeated. Inconclusive results are not listed. Where a call stands in place of a potency, no number is given. Where a structure was tested more than once in an assay, its records may differ in their call. Calls of active or inactive are those of the source. Calls follow the shape of the dose curve; as a rule, active = well fitted inhibition curve with a large enough effect in the repeat runs; inconclusive = weak or mixed curves; inactive = no such curve, though single readings can be large or run the other way.
Potency is read from the fitted curve at half-maximal effect.

The experiment in a line: qHTS assay to identify small molecule antagonists of the estrogen related receptor (ERR) signaling pathway from Tox21 library (AID 1224848). Also: nearly all actives have a fitted effect of over 50% in size. The conditions noted are these: ERR reporter cell line, luciferase antagonist mode, 18 h; series mostly up to 92.4 µM. From the text: U.S. Tox21 Program National Center for Advancing Translational Sciences [NCATS] NIH Chemical Genomics Center [NCGC] U.S. Environmental Protection Agency [EPA] National Institutes of Environmental Health Sciences [NIEHS] National Toxicology Program [NTP] U.S. Food and Drug Administration [FDA] Tox21 Assay Overview: Estrogen related receptors (ERRs), the first orphan nuclear receptors discovered, play an important role in the control of cellular energy metabolism. ERRs are required for high-energy production in response to the environmental challenges. ERR-alpha was also identified as an adverse marker for breast cancer progression; ERR-alpha-positive tumors have a poor prognosis. To screen and to identify environmental compounds that perturb the ERR signaling pathways could provide valuable information for potential therapeutic or preventive measures in the treatment of metabolic disease. For identifying ERR antagonists, ERR cell line (provided by NTP) has been used to screen Tox21 10K library.
Tox21 Assay Protocol Summary: The ERR cells were dispensed at 2,000 cells/5 ul/well in 1536-well white plates using a Multidrop dispenser. After the assay plates were incubated at a 37 C/5% CO2 incubator for 6 hours, 23 nL of compounds dissolved in DMSO, positive and negative controls or DMSO only was transferred to the assay plate by a pin tool. The plates were incubated at 37 C for 18 hours. 4 ul/well of One-Glo reagent was added into the assay plates using a Flying Reagent Dispenser. After 30-minute incubation at room temperature, the luminescence intensity in the plates was measured using a ViewLux plate reader.
On the technique in general: qHTS replaces the single test concentration by a dilution series.
Turning to `CCN1CCCC1CNC(=O)c1cc(S(=O)(=O)CC)c(N)cc1OC` (stereo not given), the Potency result was “inactive”.
On the same count and under the same terms, then `Nc1ccc(O)cc1`, with 22.5 µM (active) and inactive; and `CCCCCC(=O)O[C@]1(C(C)=O)CC[C@H]2[C@@H]3CCC4=CC(=O)CC[C@]4(C)[C@H]3CC[C@@]21C`, with 24.2 µM (active) and 7.5 µM (active); and `COC(c1ccccc1)(c1ccccc1)[C@H](Oc1nc(C)cc(C)n1)C(=O)O`, with “inactive”.
The same measure, in the same setting: next, `CO[Si](OC)(OC)c1ccccc1`: “inactive”.
The same measure, in the same setting: then `CCCCOCCOC(=O)c1ccccc1C(=O)OCCOCCCC`, with 26.7 µM (active) and 30.6 µM (active); and `Nc1cc(Cl)c(-c2cc(Cl)c(N)cc2Cl)cc1Cl`, with 54.4 µM (active) and 61.1 µM (active).
In the case of `C=C(C)C1CC=C(C)C(OC(C)=O)C1` (stereo not given), the Potency entry was “inactive”.
For the compound `OCC(CO)N[C@H]1C[C@](O)(CO)[C@@H](O)[C@H](O)[C@H]1O`, the Potency result was “inactive”.
In the case of `Cc1cc(OCCOCC[N+](C)(C)Cc2ccccc2)ccc1C(C)(C)CC(C)(C)C`, the Potency is 13.6 µM (active) and 6.68 µM (active).
Consider `CCCCCCCCCCCCCCCCCl`, for which the activity, negative = inhibition was 15.7% [at 19 µM] (inactive).
With `CN(C)c1ccc2nc3ccc(=[N+](C)C)cc-3sc2c1`, the Potency was 739 nM (active) and 433 nM (active) and 473 nM (active).
The same measure, in the same setting: next, `CCN(CC)C(=S)SSC(=S)N(CC)CC`: 243 nM (active) and 55.8 nM (active) and 298 nM (active); `C=CC(=O)OCCCCCCOC(=O)C=C`: “inactive”; `CCOC(=O)C(C)C(C)=O` (stereo not given): “inactive”.
The same measure, in the same setting: next, `BrC1CCC(Br)C(Br)CCC(Br)C(Br)CCC1Br` (stereo not given): 27.2 µM (active) and 58 µM (active).
`NC(Cc1ccc(Cl)cc1)C(=O)O` (stereo not given): the activity, negative = inhibition was -15% [at 0.349 µM] (inactive).
Turning to `CCCCN(CCO)CCCC`, the Potency result was “inactive”.
Still for that read-out and setting: then `CC1=C(C=O)C(C)(C)CC=C1`, with “inactive”; and `COc1ccc(CCN2CCC(Nc3nc4ccccc4n3Cc3ccc(F)cc3)CC2)cc1`, with 12.5 µM (active) and 26.6 µM (active).
On the same count and under the same terms, then `Cc1cccc([N+](=O)[O-])c1C(=O)O`, with “inactive”.
Still for that read-out and setting: next, `OCCN1CCNCC1`: “inactive”; `CC(C)(c1ccccc1)c1ccc(Nc2ccc(C(C)(C)c3ccccc3)cc2)cc1`: 15.3 µM (active) and inactive.
Take `CC(C)(C)c1ccc(O)c(C(C)(C)C)c1`: the Potency was 54.3 µM (active) and 61.1 µM (active).
Same read-out and setting: then `CCC(C)(Oc1ccc(C2(c3ccc(OC(C)(CC)C(=O)O)cc3)CCCCC2)cc1)C(=O)O` (stereo not given), with “inactive”; and `c1cnc2cc3c(cc2n1)C1CNCC3C1`, with “inactive”; and `CCCC(=O)c1ccccc1`, with “inactive”.
On the same count and under the same terms, next, `O=C(O)c1cc(Cl)cc(Cl)c1`: “inactive”; `CC(C)CCOCc1ccccc1`: “inactive”; `O=S(=O)(O)c1ccc2nc(-c3ccccc3)[nH]c2c1`: “inactive”.
`CC1COC(=O)O1` (stereo not given): the Potency result is “inactive”.
The same measure, in the same setting: then `Cc1c(O)cccc1C(=O)N[C@@H](CSc1ccccc1)[C@H](O)CN1C[C@H]2CCCC[C@H]2C[C@H]1C(=O)NC(C)(C)C`, with 15 µM (active) and 18.8 µM (active); and `COc1ccc(Cc2cnc(N)nc2N)cc1OC`, with “inactive”.
Still for that read-out and setting: next, `Cc1occc(=O)c1OC(=O)C(C)C`: “inactive”; `CC(C)(C)c1ccccc1`: “inactive”.
Still for that read-out and setting: then `NC(=Nc1ccccc1)Nc1ccccc1`, with “inactive”.
Regarding `Cc1cc(C2(c3cc(C)c(O)cc3C)OS(=O)(=O)c3ccccc32)c(C)cc1O`, the Potency is 61.1 µM (active) and inactive.
Still for that read-out and setting: next, `Cc1cccc2n[nH]nc12`: “inactive”; `C#CC(C)(CC)OC(=O)c1ccccc1C(=O)O` (stereo not given): “inactive”.
On the same count and under the same terms, next, `O=C(O)CCc1ccccc1`: “inactive”.

The values are drawn from PubChem BioAssay (Tox21).
